Measurements taken from PubChem BioAssay (EPA / NIEHS).
Results filed as inconclusive are left out. Calls of active or inactive are those of the source. The calls were made as follows: active = hit-call score of the fitted dose curve at least 0.9, where 1 is the maximum; inconclusive = response in the unintended direction; inactive = score below 0.9.

Assay: ACEA_ER_AUC_viability: ACEA Biosciences xCELLigence Real-Time Cell Analysis on Estrogen Receptor Agonism for Viability (AID 2283782);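 also: continuous compound exposure with impedance area under curve over 80 h; hit means loss of impedance signal meaning reduced cell growth or viability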
How it was run: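 T-47D; phenol red-free RPMI1640 + 10% CS-FBS; 8 conc., 1:4 serial, max 100 uM final, ≤0.5% DMSO; n = 2; continuous exposure; impedance monitored to 80 h post-dose; AUC vs DMSO.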

Structure (SMILES)	outcome	AC50
O=S(=O)(O)CCC(F)(F)C(F)(F)C(F)(F)C(F)(F)C(F)(F)C(F)(F)C(F)(F)C(F)(F)F	inactive	–
CSc1ccc(O)cc1C	–	16.2 µM (active)
Cc1ccc2c(c1)OCC(=O)CO2	inactive	–
CC(C)CCCC(C)CCO (configuration not stated)	inactive	–
CCOCN(C(=O)CS(=O)(=O)O)c1c(C)cccc1CC	inactive	–
c1ccc(C[P+](c2ccccc2)(c2ccccc2)c2ccccc2)cc1	–	83.7 µM (active)
O=C(O)C(F)(F)C(F)(F)C(F)(F)C(=O)O	inactive	–
O=S(=O)(O)CCC(F)(F)C(F)(F)C(F)(F)C(F)(F)F	inactive	–
O=C1c2ccccc2C(=O)c2c(Cl)cccc21	inactive	–
C=CCOC(=O)CC(C)C	inactive	–
COC(=O)c1ccc(C=O)cc1	inactive	–
CC(C)=CCCC(C)O (configuration not stated)	inactive	–
OCCC(O)CO (configuration not stated)	inactive	–
OCC(F)(F)C(F)(F)C(F)(F)C(F)(F)C(F)(F)C(F)(F)C(F)(F)C(F)(F)CO	–	75 µM (active)
OCCCCl	inactive	–
CC(C)(C)C(=O)C1C(=O)c2ccccc2C1=O	–	88.2 µM (active)
CCOCOCC	inactive	–
CC1=CCC(=O)O1	inactive	–
Cc1ccc(S(=O)(=O)C(I)I)cc1	–	4.22 µM (active)

Structure (SMILES)	outcome	AC50
Oc1ccc2c(c1)CCC2	inactive	–
O=C=Nc1cccc2c(N=C=O)cccc12	inactive	–
O=C(O)C(F)(F)C(F)(F)C(F)(F)OC(F)(C(F)(F)F)C(F)(F)F	inactive	–
C[Si](C)O[Si](C)C	–	50 µM (active)
Nc1cccnc1N	–	83.2 µM (active)
NCC(F)(F)C(F)(F)C(F)(F)C(F)(F)C(F)(F)C(F)(F)F	inactive	–
OCC(O)CC(F)(F)C(F)(F)C(F)(F)C(F)(F)C(F)(F)C(F)(F)C(F)(F)C(F)(F)F (configuration not stated)	inactive	–
Brc1nc2ccccc2s1	inactive	–
CO[Si](C)(CCC(F)(F)C(F)(F)C(F)(F)C(F)(F)C(F)(F)C(F)(F)F)OC	inactive	–
O=C=NCc1cccc(CN=C=O)c1	inactive	–
CCCCCC/C=C/CCCCCCCC(=O)O	–	50 µM (active)
CCC(C)CO (configuration not stated)	–	74.7 µM (active)
CC(=O)C=O	inactive	–
Cc1cc(C)c(O)c(C(C)(C)C)c1	–	90.6 µM (active)
Nc1c(Br)cc([N+](=O)[O-])cc1Br	inactive	–
O=C(Cl)c1ccc(Cl)cc1Cl	–	78.9 µM (active)
CC(O)C#CC(C)O (configuration not stated)	–	26.7 µM (active)
CO[Si](CCCOCC1CO1)(OC)OC (configuration not stated)	–	76.8 µM (active)
